Screens as filed in PubChem.
Compounds with a hit are over-represented: about 9.2% of the library has one in this group of screens.
Rab9 promoter act – Rab9 promoter activation. actives 2.8% (n = 320,000). Potency, µM (doses to about 9.22 µM), inactives show top-dose activation, negative = inhibition, hits mostly activators. AID 485297. Huh7 Rab9 promoter-luciferase reporter, luminescence, 24 h; further: % of control where 0% means no effect; nearly all actives have a fitted effect of over 60% in size
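Luciferase signal after 10 min detection reagent at ambient indicates Rab9 promoter upregulation; stably transfected Huh7 cells were treated 24 h with compound in DMSO at 37 °C, 5% CO2.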
SMN2 splice enh – enhancers of SMN2 splice variant expression. Potency, µM (doses to about 46.1 µM), inactives show at the top dose activity change, positive = activation, usual class: activators. HEK293 SMN2-luciferase splicing reporter, luminescence, 30-36 h. actives 2.8% (n = 210,000). AID 1458; further: % of control where 0% means no effect; nearly all actives have a fitted effect of over 55% in size
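qHTS luciferase splicing reporter: luminescence rises when SMN2 exon 7 is included in transfected HEK293 cells. Compound exposure lasted 30-36 h at 37C, with 4.5 mM final sodium butyrate as control, followed by a ONE-Glo read.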
ELG1 repair inh – ELG1-dependent DNA repair inhibition; HEK293T ELG1-luciferase reporter, luminescence, 16 h; DNA damage induced by 5-fluorouridine; Potency, µM (highest dose often 46.1 µM), without a hit: at the top dose activity change, negative = inhibition, actives largely listed as inhibitors; actives 2.3% (n = 330,000); further: on the % scale 0 is the no-effect control and ±100 the full control effect; nearly all actives have a fitted effect of over 55% in size
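5-Fluorouridine DNA damage + compound/DMSO, 2,000 cells/well, 16 h, 37 °C/5% CO2. ONE-Glo, 30 min RT, luminescence. Readout = decrease in reporter signal.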
FLuc counter – firefly luciferase modulation, counter-screen for miR-21 project; purified FLuc, Km substrates, luminescence inhibition; Potency, µM (highest dose often 57.5 µM), for the others: top-dose activity change, negative = inhibition, hits mostly inhibitors; actives 6.9% (n = 360,000);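 further: plate controls were vehicle for no effect and reference inhibitor for full effect; nearly all actives have a fitted effect of over 55% in size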
Target sequence (P08659 whole entry, looked up): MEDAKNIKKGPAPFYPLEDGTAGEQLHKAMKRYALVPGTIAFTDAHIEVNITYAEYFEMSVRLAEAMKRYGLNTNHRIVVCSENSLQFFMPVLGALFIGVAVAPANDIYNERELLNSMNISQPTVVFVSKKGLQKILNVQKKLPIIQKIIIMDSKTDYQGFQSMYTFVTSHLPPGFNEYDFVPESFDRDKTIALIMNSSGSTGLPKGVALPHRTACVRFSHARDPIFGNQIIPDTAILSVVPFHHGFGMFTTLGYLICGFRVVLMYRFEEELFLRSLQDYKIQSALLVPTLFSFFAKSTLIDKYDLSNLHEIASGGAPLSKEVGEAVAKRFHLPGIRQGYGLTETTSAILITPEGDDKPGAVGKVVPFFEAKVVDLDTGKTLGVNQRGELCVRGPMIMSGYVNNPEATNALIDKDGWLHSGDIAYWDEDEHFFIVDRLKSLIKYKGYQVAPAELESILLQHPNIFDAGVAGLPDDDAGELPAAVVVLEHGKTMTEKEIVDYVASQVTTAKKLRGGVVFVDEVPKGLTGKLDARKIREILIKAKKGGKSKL
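Purified P. pyralis luciferase (10nM final) with 10uM D-luciferin and 10uM ATP (Km levels) in 50mM Tris acetate pH 7.5, 10mM Mg acetate, 0.01% Tween-20, 0.05% BSA; qHTS 6-point titration, ~60 µM downward; luminescence read.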
NPC1 promoter act – NPC1 promoter activation | Huh7 NPC1 promoter luciferase reporter, 24 h | Potency, µM (doses to about 9.22 µM), without a hit: top-dose activation, actives largely listed as activators | actives 2.4% (n = 320,000) | AID 485313; further: % of control where 0% means no effect; nearly all actives have a fitted effect of over 60% in size
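Huh7 cells stably carrying NPC1 promoter–luciferase, plated in Opti-MEM with 10% FBS for 2 h, were exposed to compound in DMSO for 24 h at 37 °C; luciferase reagent was added for 10 min and luminescence read.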
ELG1 genotoxic – genotoxicity induction in ELG1-luciferase HEK293T cells; HEK293T ELG1-luciferase reporter, luminescence, 16 h; Potency, µM (highest dose often 46 µM), without a hit: at the top dose activity change, positive = activation, usual class: activators; actives 1.3% (n = 330,000); further: % of control where 0% means no effect; nearly all actives have a fitted effect of over 60% in size
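Genotoxic stress is detected as increased luminescence from luciferase-tagged ELG1 in HEK293T cells, measured with ONE-Glo after a 16 hr treatment at 37 °C.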
Starred values were filed as active, the others as inactive; ? = inconclusive; · = no result given; [ ] = remark or other dose. The call rests on the fitted dose curve; in most records, active means well fitted curve in the direction sought with a large enough effect; inconclusive means small, poorly fitted or top-dose-only effect, or another doubt; inactive means no such curve, though single readings can be large; an effect the other way counts as inactive or inconclusive. Potency means the concentration at half of the fitted maximal effect.

SMILES | Rab9 promoter act | SMN2 splice enh | ELG1 repair inh | FLuc counter | NPC1 promoter act | ELG1 genotoxic
COc1cccc(CNC(=O)c2ccc(-c3nc(CSc4ccccc4)c(C)o3)cc2)c1 | · | · | · | 0.9% | · | ·
CC(=O)Nc1ccc(N/C(=N\S(=O)(=O)c2ccccc2)c2ccccc2)cc1 | 9.2% | · | -16.3% | 2.3% | -1.0% | -1.9%
CCOC(=O)CSc1nc(N2CCOCC2)c2c(c1C#N)CC(C)(C)OC2 | -9.6% | · | 2.06µM* | -0.3% | -2.9% | -7.2%
CC(C)(c1ccccc1)c1ccc(OCc2ccc(C(=O)O)o2)cc1 | 1.12µM* | · | ? | 26.9µM* | 2.82µM* | ?
C=Cc1ccc(Cn2nc(-c3ccc(C)cc3)ccc2=O)cc1 | -3.5% | -15.2% | -2.8% | -1.1% | 0.6% | -4.5%
CC(C)(C)N1C(=O)c2ccc(C(=O)Nc3ccc(O)cc3)cc2C1=O | ? | · | 10.8% | 13.5µM* | ? | 13.2%
O=C1NC(=S)S/C1=C/c1ccc(OC(=O)c2ccco2)cc1 | ? | · | ? | 7.57µM* | 18.7% | 1.0%
C[C@H](CO)N1C[C@H](C)[C@@H](CN(C)C(=O)Nc2ccc(C(F)(F)F)cc2)Oc2ccc(NC(=O)CCC(F)(F)F)cc2C1=O | · | · | 15.4% | · | · | 2.9%
CC(C)CCNC(=O)CN1C(=O)CSc2ccc(S(=O)(=O)N3CCC(C)CC3)cc21 | · | · | · | 2.5% | · | ·
COc1cccc(CNC(=O)CCCn2ccc3cc(S(=O)(=O)N4CCCC4)ccc32)c1 | -4.9% | · | 23.1µM* | -8.0% | -1.0% | -10.0%
COc1ccc(/C=C/C(=O)c2ccccc2)c(OC)c1 | 1.78µM* | ? | ? | 2.39µM* | 3.16µM* | ?
COc1cc(/C=N/NC(N)=S)cc(Br)c1OCc1ccccc1F | -9.9% | -32.9% | 23.1µM* | -9.6% | -9.0% | -7.1%
CCC1CN(C(=O)N2CCC(C(=O)NCc3ccc(N(C)C)cc3)CC2)c2ccccc2O1 (stereo not drawn) | · | · | · | -2.4% | · | ·
CCOc1ccc(/C=N/N2C(C)CCCC2C)cc1 (stereo not drawn) | 1.1%[1.84 µM] | · | ? | ? | -4.4% | 18.5%
CN=c1scc(-c2cccs2)n1/N=C/c1ccccc1O | -51.4% | -79.8% | 5.17µM* | 0.169µM* | -36.7% | -10.8%
Nc1ccc(C(=O)Nc2cccc(NC(=O)c3ccc(N)cc3)c2)cc1 | 21.3% | · | 17.5% | 10.7µM* | 4.3% | 7.0%
O=C(c1ccccc1)n1ccc(-c2cccs2)n1 | -0.5% | · | 6.0% | 6.01µM* | 12.3% | 0.3%
CCCCOC(=O)c1c(N)n(-c2ccc(OC)cc2OC)c2nc3ccccc3nc12 | · | 1.8% | · | -3.6% | · | ·
N#Cc1c(-c2ccc(Cl)cc2)c2c([nH]c1=O)-c1ccccc1OC2 | -1.9% | · | -3.5% | -1.1% | -7.8% | -2.0%
O=C(NCCCN1CCN(c2ccccc2F)CC1)c1sc2ncccc2c1-n1cccc1 | · | · | · | 1.2% | · | ·
O=C(Nc1ccccn1)c1cc2ccccc2cc1O | 3.98µM* | · | ? | 2.39µM* | 3.55µM* | 2.31µM*
O=C(CSc1nnc(-c2ccncc2)n1Cc1ccco1)OC1CCCCC1 | 2.7% | 24.3% | 4.3% | 3.9% | -3.1% | -6.5%
O=C1c2ccccc2-c2onc3c(Oc4ccccc4)cc(O)c1c23 | 0.7% | 11.2µM* | ? | ? | 8.6% | ?
CCNC(=O)COc1ccc(-c2ccccc2)cc1 | ? | ? | ? | 19µM* | ? | ?
O=C(OCn1ncc(Br)c(Br)c1=O)c1c(F)cccc1F | -54.4% | · | 9.2µM* | 4.8% | -36.0% | ?
SMILES | Rab9 promoter act | SMN2 splice enh | ELG1 repair inh | FLuc counter | NPC1 promoter act | ELG1 genotoxic
C=CCNc1nc(-c2ccc([N+](=O)[O-])cc2)cs1 | 3.55µM* | ? | ? | 3.01µM* | ? | 20.6µM*
O=C(Sc1cccc2cccnc12)c1ccccc1Br | -23.3% | · | ? | 23.9µM* | -33.0% | 14.0%
CC(=O)c1cc(C(=O)N2CCCC(C(=O)c3ccc(Cl)cc3)C2)cs1 (stereo not drawn) | -1.0% | · | -1.1% | -0.8% | -0.7% | -1.4%
CCOC(=O)c1oc2ccc3c(c2c1C)C(=O)CC1(CCN(C(=O)OCC)CC1)O3 | -4.6% | -46.8% | 20.6µM* | 0.6% | 1.7% | -15.1%
COc1ccc2nc(SCC(=O)/C(C#N)=C(\C)N)[nH]c2c1 | 0.631µM* | · | ? | 8.49µM* | 1.12µM* | ?
N#CC1CC(c2ccccc2)=NN1c1ccccc1[N+](=O)[O-] (stereo not drawn) | 3.55µM* | 22.4µM* | ? | 12µM* | ? | ?
COc1cc(OC)c(NC(=O)c2oc3ccc4c(c3c2C)C(=O)CC(C)(C)O4)cc1Cl | · | · | · | 5.36µM* | · | ·
CSCC[C@H](NC(=O)[C@H](Cc1ccccc1)n1c(=O)[nH]c2ccccc2c1=O)C(=O)NCC1CCC(C(=O)O)CC1 (stereo partly drawn) | -3.3% | · | 20.0% | -1.8% | 0.9% | 1.6%
O=C1CC(c2cccc(Cl)c2Cl)c2cc3c(cc2N1)OCCO3 (stereo not drawn) | · | 2.7% | · | 1.6% | · | ·
C=CCn1c(C)cc(C(=O)Cn2ncc(Cl)c(Cl)c2=O)c1C | -25.1% | ? | ? | 5.36µM* | -15.8% | -15.4%
COc1cccc(/C=N/NC(=O)c2ccc([N+](=O)[O-])cc2Cl)c1O | -27.8% | -71.6% | 10.8% | 19µM* | -31.7% | 6.8%
CCOc1ccc(-c2nc(CSCC(=O)NCc3ccc(C)cc3)c(C)o2)cc1 | · | · | · | -13.4% | · | ·
COc1ccc(/C=C/c2nc(N)nc(-c3ccccc3O)n2)cc1OC | 1.4% | 14.2% | 20.6µM* | ? | -1.5% | -1.4%
Cc1ccc2nc(N3C(=O)C(O)=C(C(=O)c4cc5ccccc5o4)C3c3cccs3)sc2c1 (stereo not drawn) | 21.3% | 8.8% | ? | 4.78µM* | 26.7% | ?
COc1ccc(/C=C/C(=O)Nc2nc3n(n2)C(c2ccc(F)cc2)C=C(c2ccccc2)N3)cc1 (stereo not drawn) | · | · | · | -9.9% | · | ·
CSCCC(NC(=O)c1ccco1)C(=O)N(C)CC(=O)Nc1c(Cl)cccc1Cl (stereo not drawn) | -5.1% | · | -2.3% | 2.6% | -0.1% | -3.6%
Brc1ccc(CN2CCc3nc(Nc4ccccc4)ncc3C2)s1 | · | · | · | -17.1% | · | ·
CCOc1ccc(NC(=O)CCc2ccc(C)o2)cc1 | -3.1% | · | ? | -18.5% | 15.1% | 8.5%
COc1ccc(-n2c3c(c(=O)[nH]c2=O)C(NC(=O)c2ccccc2Cl)(C(F)(F)F)C(=O)N3)cc1 (stereo not drawn) | · | -7.2% | · | -1.2% | · | ·
COc1cccc(CN(C)C(=O)c2ccccc2Sc2ccccc2C#N)c1OC | 0.447µM* | · | ? | 8.49µM* | 0.316µM* | 11.8%
Cc1ccc(C)c(-n2c(-c3ccc(Br)cc3)csc2=NC(=O)c2ccccc2F)c1 | -3.2% | · | 11.6µM* | 1.2% | 0.1% | -9.8%
